Results as given in the supplement of paper PMC4206461.

Tested on: Pseudomonas aeruginosa PA14 dppBCDF deletion mutant
Test: respiration area under curve with compound as sole nitrogen source, 24 h (OmniLog AUC (arbitrary units)); higher = more respiration / better utilisation as nitrogen source, active = 2000 or more
Details: plate: PM8
Procedure: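 Biolog Phenotype MicroArray plates PM6-PM8: each di/tripeptide is the sole nitrogen source. Tetrazolium reduction was read in the OmniLog every 15 min for 24 h at 37°C and summarised as area under the respiration curve (arbitrary units). Values below 2000 count as no respiration. Strain is the dipeptide ABC transporter deletion mutant.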

| SMILES | respiration area under curve |
| --- | --- |
| N[C@@H](Cc1ccc(O)cc1)C(=O)NCC(=O)NCC(=O)O | 4900 (active) |
